# FMDV inh: antivirals against foot and mouth disease virus; FMDV antiviral cell-based qHTS; Potency, µM (doses to about 57.9 µM), inactives show at the top dose activity change, negative = inhibition, actives largely listed as inhibitors; actives 1.2% (n = 410,000); AID 1159524; calls by dose curve; tested in HEK293T cells; note: read-out not given here; potency is the fitted concentration of half-maximal effect; nearly all actives have a fitted effect of over 45% in size
# HCV inh: inhibitors of hepatitis C virus infection; Huh7.5.1 HCVcc-Cre infection, luciferase reporter, 44 h; Potency, µM (doses to about 41.8 µM), for inactives: at the top dose activity change, negative = inhibition, most hits filed as inhibitors; actives 3.4% (n = 340,000); AID 651820; active = well fitted inhibition curve with a large enough effect; inconclusive = small, poorly fitted or top-dose-only effect, or another doubt; inactive = no such curve, though single readings can be large or run the other way; note: potency is the fitted concentration of half-maximal effect
#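 Cells (1,000/well) were plated 4 h before compound, then infected with HCVcc-Cre virus (~0.5 moi). After 44 h further culture, infection was read as luciferase luminescence following a 15 min substrate incubation at room temperature.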
# Lassa entry inh: Lassa virus entry inhibition; Lassa virus pseudotype entry inhibition, cell reporter; Potency, µM (titrated, usually from 37.9 µM), for the others: at the highest dose activity change, negative = inhibition, most hits filed as inhibitors; actives 1.2% (n = 300,000); AID 540256; calls by dose curve; tested in HEK293 cells; note: potency is the fitted concentration of half-maximal effect; nearly all actives have a fitted effect of over 50% in size
# HCMV antiviral: blocks human cytomegalovirus replication | HFF cells, HCMV-luciferase reporter, 72 h; stronger effect = lower value | activity change, negative = inhibition, % at 57.5 µM | actives 4.5% (n = 410,000) | AID 1259415; in the data active = activity change below about -60%; inconclusive = no clear call, values can overlap the other calls; inactive = above about -39%
#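 Inhibition of viral replication was scored as loss of reporter luminescence in HFFs infected with HCMV-luciferase (MOI 1 PFU/cell) for 72 h; compounds tested at 2 doses, normalized to buffer and Salinomycin controls.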
# MARV entry inh: blocks Marburg virus binding to or entry into cells; Marburg virus pseudotyped entry inhibition, cell reporter; Potency, µM (highest dose often 37.8 µM), without a hit: at the highest dose activity change, negative = inhibition, most hits filed as inhibitors; actives 1.8% (n = 300,000); calls by dose curve; tested in HEK293 cells; note: potency is the fitted concentration of half-maximal effect
# * marks the source's active call; other numbers are inactive results; u = inconclusive; x = not tested or not shown; [ ] = remark or other dose. Compounds with a hit are over-represented: about 7.9% of the library has one in this group of screens. % is set by controls: 0 for no effect and ±100 for the full control effect.
SMILES,FMDV inh,HCV inh,Lassa entry inh,HCMV antiviral,MARV entry inh
NC(=O)C1CN(C(=O)c2cccc(S(=O)(=O)N3CCc4ccccc43)c2)c2ccccc2O1 (stereo not drawn),-10%,-18%,x,-105*,x
CCc1ccc(/C=C/C(=O)c2c(C)cc(C)[nH]c2=O)cc1,28µM*,u,u,-95*,u
CC(N)c1csc(NC(=O)Nc2cccc(C(F)(F)F)c2)n1 (stereo not drawn),-16%,x,x,-68*,x
C=CC[n+]1c(/C=C/c2ccc(OC(C)=O)c(OC)c2)ccc2ccccc21,-22%,u,x,-100*,x
Cc1ccc(CNC(=O)c2ccc(-n3cnc4cccnc43)cc2)cc1,-6%,x,2%[46.1 µM],-14,x
CCN(CC)c1ccc(NC(=O)c2cnn(-c3ccccc3)c2-n2cccc2)c(C)c1,u,x,5%[46.1 µM],u,u
CCN1CCN(c2ncnc3scc(-c4ccc(C)cc4)c23)CC1,-23%,-9%,x,-22,x
COCCCNCCC(CCC(C)C)c1ccc2c(c1)OCO2 (stereo not drawn),19%,14µM*,u,11,u
CC(C)(C)C(=O)Cn1c(=O)n(-c2ccc(Cl)cc2)c(=O)c2c3c(sc21)CCCC3,-24%,x,9%[46.1 µM],-4,5%[46.1 µM]
CCOc1ccccc1N1CCN(C(=O)c2ccc(S(=O)(=O)Nc3ccccc3)cc2)CC1,-28%,10µM*,x,u,x
O=[N+]([O-])c1cc(-c2nc(-c3ccccc3)no2)ccc1NC1CCCCC1,10%,x,0%[46.1 µM],2,0%[46.1 µM]
Cc1cc(C)cc(C(=O)Nc2c(C(=O)Nc3ccccc3F)oc3ccccc23)c1,u,x,-5%[46.1 µM],1,3%[46.1 µM]
CCOC(=O)c1cc(S(=O)(=O)N2CCN(c3ccccc3OC)CC2)[nH]n1,0%,x,1%[46.1 µM],8,x
Cc1ccc(CSc2ccc3nnc(-c4ccccn4)n3n2)cc1,u,10%,-18%,0,-9%
CCCOc1ccc(CNC(=O)CCCn2nc(C)c3sc4ccccc4c3c2=O)cc1,-4%,x,u,-8,u
CCOC(=O)N1CCN(Cc2ccc3c(c2)CN(C(=O)c2ccc4ncccc4c2)CCO3)CC1,28µM*,x,x,x,x
CCCCCCCCCCCCCCCC(=O)NCC(COP(=O)([O-])OCC[N+](C)(C)C)OCC (stereo not drawn),x,x,-11%,x,6.5µM*
CC1(C)Oc2ccc3ccc(=O)oc3c2[C@@H](O)[C@H]1O,-15%,3.2µM*,x,-24,x
O=C(c1cc(-c2ccc(Br)cc2)on1)N1CCCCCC1,26%,4%,u,38,u
CCOC(=O)c1cc(-c2ccccc2)n(CC(=O)NC2CCC(C)CC2)c1C (stereo not drawn),2%,x,8%[46.1 µM],43,x
CC(=O)C1=C(O)C(=O)N(c2ccc(Br)cn2)C1c1cccc([N+](=O)[O-])c1 (stereo not drawn),-21%,12%,x,-105*,x
Cc1ccc(O)c(N=Cc2sc3ccccc3c2Cl)c1,37%,-6%,17%,-9,8%
O=C(CSc1nc2nccnc2c(=O)n1CCc1c[nH]c2ccccc12)Nc1ccc(F)cc1,-3%,x,-12%[46.1 µM],-63*,x
CNc1nc2cnc(Nc3cccc(F)c3)cc2n1-c1cccc(C(F)(F)F)c1,x,x,x,-30,x
CCCn1cc(S(=O)(=O)c2ccc(F)cc2)c(=O)c2cc(OCC)ccc21,-3%,-24%,x,-67*,x
SMILES,FMDV inh,HCV inh,Lassa entry inh,HCMV antiviral,MARV entry inh
CC(=O)c1ccc(Nc2nc(-c3sc(C)nc3C)cs2)cc1,25µM*,x,x,-29,x
COCCn1cnc2c(c1=O)c1nc3ccccc3nc1n2/N=C/c1cccc(OC)c1,28µM*,4%,u,-30,u
C/C(=N\NC(=O)c1cccc(N/N=C(\C)c2ccco2)c1)c1ccco1,8%,-19%,x,-22,x
CN(c1cccc(NC(=O)CN(c2cccc(Cl)c2)S(=O)(=O)c2ccccc2)c1)S(C)(=O)=O,0%,11µM*,u,u,u
COc1ccc(OCc2cc(C(=O)NCCN3CCCC(O)C3)no2)c(Cl)c1 (stereo not drawn),-2%,u,23%[46.1 µM],47,-29%[46.1 µM]
COC(=O)CSC1=C(C#N)C(=O)NC(c2ccccc2)S1 (stereo not drawn),7.9µM*,13%,-19%,-16,19%
COc1cc(N2CCN(C(C)C)CC2)ccc1Nc1nc(Nc2cccc3ncccc23)c2cc[nH]c2n1,x,x,20µM*,x,x
COc1ccccc1/C=C(\C)C(=O)c1c(C)cc(C)[nH]c1=O,-18%,11%,x,-36,x
CC1=CC(C)(C)N(S(=O)(=O)c2ccc(C)cc2)c2cc(C)ccc21,x,u,u,-85*,2.6µM*
CCC(C)NC(=O)c1cn(CC)c2cc(N3CCN(C(=O)c4ccco4)CC3)c(F)cc2c1=O (stereo not drawn),-18%,14µM*,u,-23,4%[46.1 µM]
Cn1c(=O)c(-c2cccs2)nc2cnc(OCc3ccccc3)nc21,-12%,x,x,x,x
CCOc1ccc(NC(=O)NC23CC4CC(CC(C4)C2)C3)cc1,23%,-3%,11µM*,0,u
C#CCCCO/N=C1\C[C@@H](O)[C@@H](O)[C@@H]2[C@@H]3C(=O)N(C[C@@H]4CCCO4)C(=O)[C@@H]3CC[C@H]12,x,x,x,x,4%[14.2 µM]
CCc1ccc(/C=N/NC(=O)c2ccccn2)cc1,13µM*,-18%,1.4µM*,-2,u
COc1ccccc1OCC(=O)NCC1(N(C)C)CCCCC1,-3%,x,7%[46.1 µM],16,-4%[46.1 µM]
Cc1cc(C(=O)Nc2ccccc2-c2nc(CNC(=O)c3cc4ccccc4cn3)c(C)o2)c(C)o1,0%,x,x,x,x
Cc1cc(C)cc(N2C(=O)CS(=O)(=O)C23C(=O)N(Cc2ccccc2)c2ccccc23)c1 (stereo not drawn),-13%,x,3%[46.1 µM],-16,x
C=CCC[C@H](Cc1ccc(F)cc1)C(=O)OC[C@H](Cc1c[nH]c2ccccc12)NC(=O)[C@@H](CC=C)CC(=O)N[C@@H](CO)Cc1ccccc1,-20%,u,x,-86*,x
COc1cc(/C=C/c2cc[n+](C)cc2)ccc1OCC(=O)Nc1ccc(Cl)c(Cl)c1,-16%,-1%,-27%,-91*,u
C=CC[C@@H]1C=CC(ON=CC[C@@H]2C=C[C@@H](OC(C)=O)[C@@H](COC(C)=O)O2)[C@H](CO)O1 (stereo partly drawn),x,x,x,x,4%[14.2 µM]
CCOC(=O)N1c2ccccc2Sc2ccccc21,-13%,u,x,-34,x
COCCCNC(=S)N1CCN(Cc2ccc3c(c2)OCO3)CC1,-18%,10%,x,-103*,x
COCCn1c(C)cc(C(=O)CSc2nnnn2C2CCCC2)c1C,13µM*,-16%,1.3µM*,u,u
Cc1ccc(CSc2nc3ccncc3[nH]2)cc1,10µM*,-7%,x,97,x
CCOC(=O)C1=CN(Cc2cccc(F)c2)S(=O)(=O)N(C)C1c1ccc2ccccc2c1 (stereo not drawn),2%,11µM*,x,-26,x
